The supplement of paper PMC4466140

B1: unnamed (peptide)
chain: ITHRLRISIPGITGR

Molecular target: CaNbp2
Experiment: SPOT peptide array binding signal intensity (averaged, normalized) (arbitrary units (background-subtracted, floor 0; scale differs between SH3 domains)); higher = stronger binding of the SH3 domain to the peptide
Summary of the method: (§1)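 The binding signal is the normalized, background-subtracted spot intensity averaged over replicates; its arbitrary units differ between domains. It was obtained by incubating 10 μg/ml GST-fused SH3 domains from four yeast species overnight at 4°C in TBS-based blocking buffer on cellulose membranes with synthetic 15-mer peptides, cysteines replaced by serines, then detecting with anti-GST antibody, HRP anti-mouse secondary and luminol.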

Binder	SPOT peptide array binding signal intensity
B1	454

Molecular target: CaRvs167
Experiment: as above
Summary of the method: as §1

Binder	SPOT peptide array binding signal intensity
B1	636

Molecular target: CaRvs167-3
Experiment: as above
Summary of the method: as §1

Binder	SPOT peptide array binding signal intensity
B1	2400

Molecular target: CaSho1
Experiment: as above
Summary of the method: as §1

Binder	SPOT peptide array binding signal intensity
B1	855

Molecular target: CaSla1-D1-D2
Experiment: as above
Summary of the method: as §1

Binder	SPOT peptide array binding signal intensity
B1	28

Molecular target: CaSla1-D3
Experiment: as above
Summary of the method: as §1

Binder	SPOT peptide array binding signal intensity
B1	454

Molecular target: ScAbp1
Experiment: as above
Summary of the method: as §1

Binder	SPOT peptide array binding signal intensity
B1	23

Molecular target: ScBbc1
Experiment: as above
Summary of the method: as §1

Binder	SPOT peptide array binding signal intensity
B1	16.8

Molecular target: ScBem1-D1
Experiment: as above
Summary of the method: as §1

Binder	SPOT peptide array binding signal intensity
B1	44.5

Molecular target: ScBzz1-D1
Experiment: as above
Summary of the method: as §1

Binder	SPOT peptide array binding signal intensity
B1	100

Molecular target: ScBzz1-D2
Experiment: as above
Summary of the method: as §1

Binder	SPOT peptide array binding signal intensity
B1	442

Molecular target: ScCyk3
Experiment: as above
Summary of the method: as §1

Binder	SPOT peptide array binding signal intensity
B1	72

Molecular target: ScFus1
Experiment: as above
Summary of the method: as §1

Binder	SPOT peptide array binding signal intensity
B1	2080

Molecular target: ScHof1
Experiment: as above
Summary of the method: as §1

Binder	SPOT peptide array binding signal intensity
B1	2

Molecular target: ScHse1
Experiment: as above
Summary of the method: as §1

Binder	SPOT peptide array binding signal intensity
B1	2140

Molecular target: ScLsb1
Experiment: as above
Summary of the method: as §1

Binder	SPOT peptide array binding signal intensity
B1	33.5

Molecular target: ScLsb2
Experiment: as above
Summary of the method: as §1

Binder	SPOT peptide array binding signal intensity
B1	22

Molecular target: ScLsb3
Experiment: as above
Summary of the method: as §1

Binder	SPOT peptide array binding signal intensity
B1	282

Molecular target: ScLsb4
Experiment: as above
Summary of the method: as §1

Binder	SPOT peptide array binding signal intensity
B1	20

Molecular target: ScMyo3
Experiment: as above
Summary of the method: as §1

Binder	SPOT peptide array binding signal intensity
B1	≤ 0

Molecular target: ScMyo5
Experiment: as above
Summary of the method: as §1

Binder	SPOT peptide array binding signal intensity
B1	1.5

Molecular target: ScNbp2
Experiment: as above
Summary of the method: as §1

Binder	SPOT peptide array binding signal intensity
B1	397

Molecular target: ScPex13
Experiment: as above
Summary of the method: as §1

Binder	SPOT peptide array binding signal intensity
B1	50.2

Molecular target: ScRvs167
Experiment: as above
Summary of the method: as §1

Binder	SPOT peptide array binding signal intensity
B1	163

Molecular target: ScSho1
Experiment: as above
Summary of the method: as §1

Binder	SPOT peptide array binding signal intensity
B1	2380

Molecular target: ScSla1-D1-D2
Experiment: as above
Summary of the method: as §1

Binder	SPOT peptide array binding signal intensity
B1	267

Molecular target: ScSla1-D3
Experiment: as above
Summary of the method: as §1

Binder	SPOT peptide array binding signal intensity
B1	69

Molecular target: SpAbp1-D1
Experiment: as above
Summary of the method: as §1

Binder	SPOT peptide array binding signal intensity
B1	91.5

Molecular target: SpBbc1
Experiment: as above
Summary of the method: as §1

Binder	SPOT peptide array binding signal intensity
B1	57.2

Molecular target: SpBzz1-D1
Experiment: as above
Summary of the method: as §1

Binder	SPOT peptide array binding signal intensity
B1	486

Molecular target: SpBzz1-D2
Experiment: as above
Summary of the method: as §1

Binder	SPOT peptide array binding signal intensity
B1	1

Molecular target: SpCyk3
Experiment: as above
Summary of the method: as §1

Binder	SPOT peptide array binding signal intensity
B1	30

Molecular target: SpHof1
Experiment: as above
Summary of the method: as §1

Binder	SPOT peptide array binding signal intensity
B1	272

Molecular target: SpHof1-2
Experiment: as above
Summary of the method: as §1

Binder	SPOT peptide array binding signal intensity
B1	31

Molecular target: SpHof1-3
Experiment: as above
Summary of the method: as §1

Binder	SPOT peptide array binding signal intensity
B1	461

Molecular target: SpHse1
Experiment: as above
Summary of the method: as §1

Binder	SPOT peptide array binding signal intensity
B1	625

Molecular target: SpLsb1
Experiment: as above
Summary of the method: as §1

Binder	SPOT peptide array binding signal intensity
B1	10.8

Molecular target: SpLsb4
Experiment: as above
Summary of the method: as §1

Binder	SPOT peptide array binding signal intensity
B1	108

Molecular target: SpMyo1
Experiment: as above
Summary of the method: as §1

Binder	SPOT peptide array binding signal intensity
B1	3

Molecular target: SpNbp2
Experiment: as above
Summary of the method: as §1

Binder	SPOT peptide array binding signal intensity
B1	802

Molecular target: SpPex13
Experiment: as above
Summary of the method: as §1

Binder	SPOT peptide array binding signal intensity
B1	124

Molecular target: SpRvs167
Experiment: as above
Summary of the method: as §1

Binder	SPOT peptide array binding signal intensity
B1	115

Molecular target: SpSla1-D1-D2
Experiment: as above
Summary of the method: as §1

Binder	SPOT peptide array binding signal intensity
B1	1

Molecular target: SpSla1-D3
Experiment: as above
Summary of the method: as §1

Binder	SPOT peptide array binding signal intensity
B1	6.5
